Structures are written as SMILES. Results filed as inconclusive are left out. The source made the active and inactive calls. Rule for the calls: active = hit-call score of the fitted dose curve at least 0.9, where 1 is the maximum; inconclusive = response in the unintended direction; inactive = score below 0.9.

Experiment [1] has as its target Sodium channel protein type 1 subunit alpha (Rattus norvegicus) (UniProt P04774). The experiment can be described thus: NVS_IC_rNaCh_site2: NovaScreen (NVS) Ion Channel Assay for rat Sodium Channel, Site 2 (NaCh) (AID 2283322).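 Note: hit means loss of radioligand binding signal relative to DMSO so AC50 marks displacement.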 In outline:
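Initial duplicate single-point testing at 25 uM, followed by concentration-response runs for actives. Binding of radioligand to rat forebrain membranes quantified after 1 h via filter-based radiodetection.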

Experiment [2] in a line: NVS_IC_rCaDHPRCh_L: NovaScreen (NVS) Ion Channel Assay for rat Calcium Channel, Type L, Dihydropyridine Site (CaDHPRCh_L) (AID 2283320). Put shortly:
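Rat cortex membrane preparation; dihydropyridine-site radioligand displacement read 1 h post-dose by filtration and scintillation. Primary single-point screen 25 uM in duplicate, then concentration series to 50 uM maximum; DMSO as negative control.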

The next experiment concerns the target Adra2b (gene 24174) (UniProt P19328). The experiment can be described thus: NVS_GPCR_rmAdra2B: NovaScreen (NVS) G Protein-Coupled Receptor Assay for hybird cells Adrenergic, Alpha 2B Receptor (Adra2B) (AID 2283306). Put shortly: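 Compounds screened first at 25 uM in duplicate, with actives followed up in concentration-response; specific radioligand displacement from hybrid neuroglioma/blastoma cell membrane preparations measured by filter scintillation counting after 1 h, normalized to DMSO.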

In experiment [3] the target is rat Neurokinin-1 Receptor (NK1), Tacr1 (gene 24807) (UniProt P14600). The experiment can be described thus: NVS_GPCR_rNK1: NovaScreen (NVS) G Protein-Coupled Receptor Assay for rat Neurokinin-1 Receptor (NK1) (AID 2283309). In outline:
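Competitive radioligand binding to NK1 in rat submaxillary membranes, 1 h incubation, filtration and scintillation read-out. Compounds first screened at 25 uM in duplicate, then concentration-response for actives; signal loss relative to DMSO.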

For experiment [4], the target named is rat Vasopressin 1 Receptor (V1), Avpr1a (gene 25107) (UniProt P30560). The experiment can be described thus: NVS_GPCR_rV1: NovaScreen (NVS) G Protein-Coupled Receptor Assay for rat Vasopressin 1 Receptor (V1) (AID 2283316). Put shortly:
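Concentration-response up to 50 uM for chemicals passing a threshold such as 30% inhibition in an initial duplicate 25 uM screen. Displacement of radioligand from rat liver membranes measured after 1.5 h by filtration and scintillation.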

The target of experiment [5] is rat Neurotensin Receptor (NTS), Ntsr1 (gene 366274) (UniProt P20789). The experiment can be described thus: NVS_GPCR_rNTS: NovaScreen (NVS) G Protein-Coupled Receptor Assay for rat Neurotensin Receptor (NTS) (AID 2283308). Put shortly: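 Single-point duplicates at 25 uM, then concentration series to 50 uM max for hits, measured radioligand displacement on rat forebrain membrane preparations. Bound label counted by filtration scintillation at 1 h; signal loss relative to DMSO fitted.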

The target of experiment [6] is bovine Gamma-Aminobutyric Acid Type A Receptor BDZ, alpha 1 site (GABARa1), GABRA1 (gene 780973) (UniProt P08219). The experiment can be described thus: NVS_LGIC_bGABARa1: NovaScreen (NVS) Ligand-Gated Ion Channel Assay for bovine Gamma-Aminobutyric Acid Type A Receptor BDZ, alpha 1 site (GABARa1) (AID 2283321). In outline:
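Bovine cortex membrane preparation, benzodiazepine site on GABA-A alpha1; specific radioligand displacement read after 0.75 h by filtration and scintillation. Screen at 25 uM, then singleton titrations up to 50 uM; DMSO baseline.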

The target in experiment [7] is human Neonicotinoid receptor (NNR), CHRNA2 (gene 1135) (UniProt Q15822). Briefly: NVS_LGIC_hNNR_NBungSens: NovaScreen (NVS) Ligand-Gated Ion Channel Assay for human Neonicotinoid receptor (NNR) (AID 2283313). Put shortly:
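Compounds first screened in duplicate at 25 uM, then actives re-tested in single-replicate dose series up to 50 uM. Binding measured as displacement of specific radioligand from neuroblastoma membrane receptors after 2 h, scintillation read on filters.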

Experiment [8] concerns the target rat Neonicotinoid receptor (NNR), Chrna7 (gene 25302) (UniProt Q05941). The experiment can be described thus: NVS_LGIC_rNNR_BungSens: NovaScreen (NVS) Ligand-Gated Ion Channel Assay for rat Neonicotinoid receptor (NNR) (AID 2283315). In outline:
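Rat cortical membrane preparation incubated 2.5 h with tritiated or iodinated radioligand and test chemical. Bound radioactivity was filtered and counted by scintillation, and displacement was analysed against DMSO.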

In the next experiment the test system is NCBI gene 24521. The experiment can be described thus: NVS_IC_rKATPCh: NovaScreen (NVS) Ion Channel Assay for rat Potassium Channel, ATP-Sensitive (KATPCh) (AID 2283319). In outline:
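Primary duplicate screen at 25 uM, then singleton concentration series to 50 uM maximum, in a rat cortex membrane radioligand displacement assay. Binding measured by filtration and scintillation 2 h post-dose; DMSO baseline.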

Experiment [9] has as its target rat Opioid Receptor, Non-selective Sodium (Na+) Binding, Oprm1 (gene 25601) (UniProt P33535). Briefly: NVS_GPCR_rOpiate_NonSelectiveNa: NovaScreen (NVS) G Protein-Coupled Receptor Assay for rat Opioid Receptor, Non-selective Sodium (Na+) Binding (AID 2283311). Put shortly:
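Filtration radioligand binding on rat forebrain membrane preparations, read 1.5 h after dosing. Single-concentration 25 µM primary screen in duplicate, followed by singleton concentration series to 50 µM max for actives; DMSO baseline.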

Experiment [10] has as its target rat Opioid Receptor, Non-selective Binding, Oprm1 (gene 25601) (UniProt P33535). Briefly: NVS_GPCR_rOpiate_NonSelective: NovaScreen (NVS) G Protein-Coupled Receptor Assay for rat Opioid Receptor, Non-selective Binding (AID 2283318). In outline:
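Filter-based radioligand displacement using rat forebrain membrane preparations, measured 1.5 h post-dosing. Single-concentration duplicate screen at 25 uM, follow-up in concentration series; activity taken as signal loss relative to DMSO.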

In experiment [11] the target is rat Corticotropin Releasing Factor Receptor (CRF), Crhr1 (gene 58959) (UniProt P35353). The experiment can be described thus: NVS_GPCR_rCRF: NovaScreen (NVS) G Protein-Coupled Receptor Assay for rat Corticotropin Releasing Factor Receptor (CRF) (AID 2283300). In outline:
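Single-concentration (25 uM, duplicate) radioligand binding on rat cortical membrane preparations, counted by scintillation after 2 h. Activity scored as signal loss relative to DMSO negative control.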

The target of experiment [12] is rat Neurokinin-3 Receptor (NK3), Tacr3 (gene 24808) (UniProt P16177). The experiment can be described thus: NVS_GPCR_rNK3: NovaScreen (NVS) G Protein-Coupled Receptor Assay for rat Neurokinin-3 Receptor (NK3) (AID 2283310). Put shortly:
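Filter-based radioligand displacement on rat cortex membrane preparations, read by scintillation 2 h post-dose. Chemicals first tested in duplicate at 25 uM; actives followed up in concentration series with a 50 uM maximum.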

In experiment [13] the target is rat Histamine Receptor (H3), Hrh3 (gene 85268) (UniProt Q9QYN8). Briefly: NVS_GPCR_rH3: NovaScreen (NVS) G Protein-Coupled Receptor Assay for rat Histamine Receptor (H3) (AID 2283303). Put shortly: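 Filter-binding radioligand competition on rat forebrain membranes, 1 h incubation; compounds screened at 25 µM in duplicate and followed in concentration series to 50 µM, loss of bound signal vs DMSO.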

The target in experiment [14] is Metabotropic glutamate receptor 1 (Rattus norvegicus) (UniProt P23385). Briefly: NVS_GPCR_rmMGluR1: NovaScreen (NVS) G Protein-Coupled Receptor Assay for rat Glutamate Metabotropic Receptor 1 (MGluR1) (AID 2283305). In outline: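 Binding to native receptor from rat cerebellum extract, measured as displacement of a radioligand (scintillation counting, filter separation) after 1 hour. Compounds tested at 25 uM in duplicate, then titrated to a 50 uM maximum.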

In experiment [15] the target is rat Somatostatin Receptor (SST), Sstr1 (gene 25033) (UniProt P28646). The experiment can be described thus: NVS_GPCR_rSST: NovaScreen (NVS) G Protein-Coupled Receptor Assay for rat Somatostatin Receptor (SST) (AID 2283314). In outline: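 Single-concentration duplicate screen (25 uM), then concentration-response up to 50 uM for chemicals passing a threshold such as 30% inhibition. Membranes came from rat forebrain. Binding was measured 1 h post-dose by filter radiodetection and scintillation, relative to DMSO.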

bovine Gamma-Aminobutyric Acid Type A Receptor BDZ, alpha 1 site (GABARa1), GABRA1 (gene 780973), sequence (P08219 whole entry, looked up): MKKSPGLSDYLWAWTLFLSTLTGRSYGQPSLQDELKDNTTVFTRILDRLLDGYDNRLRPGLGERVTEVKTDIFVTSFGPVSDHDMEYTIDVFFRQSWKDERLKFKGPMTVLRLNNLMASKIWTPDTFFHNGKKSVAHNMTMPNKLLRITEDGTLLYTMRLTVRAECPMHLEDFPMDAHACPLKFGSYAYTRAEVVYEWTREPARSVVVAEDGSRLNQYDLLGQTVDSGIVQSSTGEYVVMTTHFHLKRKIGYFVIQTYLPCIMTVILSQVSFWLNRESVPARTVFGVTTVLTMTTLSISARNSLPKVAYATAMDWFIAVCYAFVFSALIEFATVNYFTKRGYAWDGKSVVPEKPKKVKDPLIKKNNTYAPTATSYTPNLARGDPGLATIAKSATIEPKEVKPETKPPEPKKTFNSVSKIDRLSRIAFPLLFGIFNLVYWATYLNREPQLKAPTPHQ
Adra2b (gene 24174), sequence (P19328 whole entry, looked up): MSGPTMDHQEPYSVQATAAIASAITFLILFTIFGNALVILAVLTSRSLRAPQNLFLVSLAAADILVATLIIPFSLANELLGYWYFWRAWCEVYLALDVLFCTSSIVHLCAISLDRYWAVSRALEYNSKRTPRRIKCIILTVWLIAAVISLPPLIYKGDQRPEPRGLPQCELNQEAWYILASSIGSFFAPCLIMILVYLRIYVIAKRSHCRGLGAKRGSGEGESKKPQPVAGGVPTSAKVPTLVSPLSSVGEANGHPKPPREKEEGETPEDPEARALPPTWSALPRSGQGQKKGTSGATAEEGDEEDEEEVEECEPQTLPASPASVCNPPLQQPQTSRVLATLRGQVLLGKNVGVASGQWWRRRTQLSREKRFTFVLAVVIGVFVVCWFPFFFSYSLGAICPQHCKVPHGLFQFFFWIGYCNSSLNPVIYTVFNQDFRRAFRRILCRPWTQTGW
rat Vasopressin 1 Receptor (V1), Avpr1a (gene 25107), sequence (P30560 whole entry, looked up): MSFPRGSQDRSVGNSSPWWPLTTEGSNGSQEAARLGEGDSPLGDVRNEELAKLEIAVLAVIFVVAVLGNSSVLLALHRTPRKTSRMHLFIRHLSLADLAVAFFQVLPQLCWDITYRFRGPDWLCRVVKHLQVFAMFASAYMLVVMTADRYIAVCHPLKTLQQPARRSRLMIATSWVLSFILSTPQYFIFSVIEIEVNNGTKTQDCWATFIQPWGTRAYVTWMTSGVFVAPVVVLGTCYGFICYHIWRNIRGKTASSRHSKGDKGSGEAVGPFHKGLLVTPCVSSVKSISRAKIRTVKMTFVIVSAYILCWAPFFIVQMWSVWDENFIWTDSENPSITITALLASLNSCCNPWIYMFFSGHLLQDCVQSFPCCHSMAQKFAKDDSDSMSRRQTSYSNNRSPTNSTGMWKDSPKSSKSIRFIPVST
rat Opioid Receptor, Non-selective Binding, Oprm1 (gene 25601), sequence (P33535 whole entry, looked up): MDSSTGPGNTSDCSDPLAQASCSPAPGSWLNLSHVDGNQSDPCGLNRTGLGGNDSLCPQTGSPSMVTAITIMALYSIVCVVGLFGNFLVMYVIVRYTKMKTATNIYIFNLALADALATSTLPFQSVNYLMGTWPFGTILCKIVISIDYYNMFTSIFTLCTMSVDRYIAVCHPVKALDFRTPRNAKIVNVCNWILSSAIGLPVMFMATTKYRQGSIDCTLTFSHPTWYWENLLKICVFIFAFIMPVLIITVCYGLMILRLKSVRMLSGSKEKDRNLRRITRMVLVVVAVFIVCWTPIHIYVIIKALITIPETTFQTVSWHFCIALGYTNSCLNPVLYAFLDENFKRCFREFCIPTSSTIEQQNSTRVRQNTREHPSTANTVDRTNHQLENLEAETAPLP
rat Opioid Receptor, Non-selective Sodium (Na+) Binding, Oprm1 (gene 25601), sequence (P33535 whole entry, looked up): as above
rat Neurokinin-1 Receptor (NK1), Tacr1 (gene 24807), sequence (P14600 whole entry, looked up): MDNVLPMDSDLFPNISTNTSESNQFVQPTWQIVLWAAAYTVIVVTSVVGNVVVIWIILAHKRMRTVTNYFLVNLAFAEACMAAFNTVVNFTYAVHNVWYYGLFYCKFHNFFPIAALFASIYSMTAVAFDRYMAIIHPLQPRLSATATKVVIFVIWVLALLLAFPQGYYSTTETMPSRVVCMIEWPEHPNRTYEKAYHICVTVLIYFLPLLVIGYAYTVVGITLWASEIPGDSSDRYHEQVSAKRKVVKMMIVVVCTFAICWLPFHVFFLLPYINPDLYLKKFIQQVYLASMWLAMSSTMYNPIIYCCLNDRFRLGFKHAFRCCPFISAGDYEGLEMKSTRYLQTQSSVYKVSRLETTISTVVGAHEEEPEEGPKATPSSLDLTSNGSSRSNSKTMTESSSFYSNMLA
rat Neurokinin-3 Receptor (NK3), Tacr3 (gene 24808), sequence (P16177 whole entry, looked up): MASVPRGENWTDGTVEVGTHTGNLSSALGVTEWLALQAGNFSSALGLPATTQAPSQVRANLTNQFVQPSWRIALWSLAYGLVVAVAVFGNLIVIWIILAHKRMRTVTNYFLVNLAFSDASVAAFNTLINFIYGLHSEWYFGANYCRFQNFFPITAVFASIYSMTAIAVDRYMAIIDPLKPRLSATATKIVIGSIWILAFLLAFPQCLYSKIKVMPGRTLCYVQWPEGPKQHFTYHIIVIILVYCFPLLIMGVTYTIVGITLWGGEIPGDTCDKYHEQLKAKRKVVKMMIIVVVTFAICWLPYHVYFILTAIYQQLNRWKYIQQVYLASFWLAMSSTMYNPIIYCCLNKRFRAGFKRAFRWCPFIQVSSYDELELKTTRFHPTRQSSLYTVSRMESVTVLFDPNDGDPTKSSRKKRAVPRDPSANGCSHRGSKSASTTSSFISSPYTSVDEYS
rat Corticotropin Releasing Factor Receptor (CRF), Crhr1 (gene 58959), sequence (P35353 whole entry, looked up): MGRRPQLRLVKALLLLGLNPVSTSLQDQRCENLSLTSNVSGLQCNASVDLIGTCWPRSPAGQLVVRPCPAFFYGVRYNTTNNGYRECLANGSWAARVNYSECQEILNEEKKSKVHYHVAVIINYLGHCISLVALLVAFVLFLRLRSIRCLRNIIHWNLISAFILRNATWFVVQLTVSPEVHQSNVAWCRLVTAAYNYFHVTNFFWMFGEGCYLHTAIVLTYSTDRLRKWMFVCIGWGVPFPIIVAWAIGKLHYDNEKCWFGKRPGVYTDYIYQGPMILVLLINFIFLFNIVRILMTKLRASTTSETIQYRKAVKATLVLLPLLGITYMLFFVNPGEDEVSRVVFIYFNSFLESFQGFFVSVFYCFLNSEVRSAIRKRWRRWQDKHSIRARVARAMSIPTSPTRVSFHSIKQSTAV
Metabotropic glutamate receptor 1 (Rattus norvegicus), sequence (P23385 whole entry, looked up): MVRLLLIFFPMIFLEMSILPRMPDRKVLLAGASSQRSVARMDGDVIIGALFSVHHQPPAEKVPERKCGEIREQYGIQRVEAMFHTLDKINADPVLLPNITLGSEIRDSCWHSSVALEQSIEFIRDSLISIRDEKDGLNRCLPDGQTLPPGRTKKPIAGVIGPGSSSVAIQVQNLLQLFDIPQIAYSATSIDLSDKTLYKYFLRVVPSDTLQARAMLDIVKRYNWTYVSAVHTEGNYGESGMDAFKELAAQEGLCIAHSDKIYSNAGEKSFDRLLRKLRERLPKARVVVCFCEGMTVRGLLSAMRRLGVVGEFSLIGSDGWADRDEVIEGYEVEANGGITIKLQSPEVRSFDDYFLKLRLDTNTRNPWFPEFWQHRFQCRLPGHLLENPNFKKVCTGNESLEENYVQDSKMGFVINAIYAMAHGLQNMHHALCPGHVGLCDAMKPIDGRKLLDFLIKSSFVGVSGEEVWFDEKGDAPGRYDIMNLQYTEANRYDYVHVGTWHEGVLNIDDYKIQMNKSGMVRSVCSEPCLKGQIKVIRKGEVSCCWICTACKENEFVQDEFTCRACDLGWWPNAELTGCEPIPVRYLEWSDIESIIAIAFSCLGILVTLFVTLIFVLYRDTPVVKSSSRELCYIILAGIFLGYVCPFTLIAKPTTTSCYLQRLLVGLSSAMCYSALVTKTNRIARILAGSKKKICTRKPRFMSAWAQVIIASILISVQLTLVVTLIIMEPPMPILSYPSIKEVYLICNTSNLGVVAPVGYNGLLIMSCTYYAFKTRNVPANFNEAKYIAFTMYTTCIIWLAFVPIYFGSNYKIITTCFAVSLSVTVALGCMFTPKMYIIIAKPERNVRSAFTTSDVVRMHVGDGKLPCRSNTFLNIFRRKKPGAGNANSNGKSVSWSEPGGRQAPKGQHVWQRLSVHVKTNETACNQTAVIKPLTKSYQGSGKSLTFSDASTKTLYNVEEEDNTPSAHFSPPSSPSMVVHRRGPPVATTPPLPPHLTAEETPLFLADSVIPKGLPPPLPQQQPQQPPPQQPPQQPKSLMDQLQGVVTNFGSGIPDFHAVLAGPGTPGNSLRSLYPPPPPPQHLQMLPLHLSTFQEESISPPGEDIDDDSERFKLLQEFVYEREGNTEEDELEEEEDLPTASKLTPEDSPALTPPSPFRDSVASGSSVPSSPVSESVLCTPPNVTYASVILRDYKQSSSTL
rat Neonicotinoid receptor (NNR), Chrna7 (gene 25302), sequence (Q05941 whole entry, looked up): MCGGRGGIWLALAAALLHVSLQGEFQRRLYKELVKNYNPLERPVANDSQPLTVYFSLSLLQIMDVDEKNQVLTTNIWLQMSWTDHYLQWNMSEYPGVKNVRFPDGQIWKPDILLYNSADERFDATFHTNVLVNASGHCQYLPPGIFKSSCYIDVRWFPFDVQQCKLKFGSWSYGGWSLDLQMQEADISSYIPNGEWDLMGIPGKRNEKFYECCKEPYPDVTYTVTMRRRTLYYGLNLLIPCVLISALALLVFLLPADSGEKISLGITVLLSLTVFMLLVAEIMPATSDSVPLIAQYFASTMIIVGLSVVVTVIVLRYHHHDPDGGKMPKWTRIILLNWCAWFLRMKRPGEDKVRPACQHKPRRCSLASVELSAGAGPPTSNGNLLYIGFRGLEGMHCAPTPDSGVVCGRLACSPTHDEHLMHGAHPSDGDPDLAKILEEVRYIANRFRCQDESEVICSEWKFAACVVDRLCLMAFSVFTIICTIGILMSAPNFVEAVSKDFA

For the compound `N#Cc1c(Cl)cccc1Cl`, the half-maximal activity concentration (AC50) in [1] is 38.2 µM (active).

Regarding `CCCCOCN(C(=O)CCl)c1c(CC)cccc1CC`, the AC50 in experiment [2] is 9.86 µM (active).

On to `Cn1c(-c2ccccc2)cc(-c2ccccc2)[n+]1C`, for which the concentration at half-maximal activity (AC50) with Adra2b (gene 24174) was 0.891 µM (active); in [1], 2.36 µM (active). The result in [3] was inactive.

As for `COc1cc(OC)nc(NC(=O)NS(=O)(=O)c2ncccc2OCC(F)(F)F)n1`, the AC50 in experiment [4] was 16.4 µM (active).

For the compound `CO/N=C(/C1=NOCCO1)c1ccccc1Oc1ncnc(Oc2ccccc2Cl)c1F`, the result in experiment [2] was inactive.

As for `O=C(Nc1ccccc1-c1ccc(Cl)cc1)c1cccnc1Cl`, the outcome in [5] and in [6] was inactive.

Regarding `CN/C(=N\[N+](=O)[O-])NCc1cnc(Cl)s1`, the AC50 in the experiment with Adra2b (gene 24174) was 8.79 µM (active); in experiment [7], 10.1 µM (active); in experiment [8], 25 µM (active).

On to `CCNC(=O)NC(=O)C(C#N)=NOC`, for which the compound was classed as inactive in experiment [1].

As to `COP(=S)(OC)SCn1nnc2ccccc2c1=O`, the result in the experiment on NCBI gene 24521 was inactive. Moreover, the AC50 in [6] was 10.1 µM (active).

With `COP(=O)(OC)O/C(C)=C/C(=O)N(C)C`, the compound was called inactive (in the experiment on NCBI gene 24521; in experiment [6]).

In the case of `Cc1cc(C)nc(Nc2ccccc2)n1`, the call in [3] and in experiment [1] was inactive.

Turning to `COCC(C)N(C(=O)CCl)c1c(C)csc1C` (centres undefined), in experiment [9], the AC50 was 16 µM (active). Moreover, in experiment [10], the result was inactive.

Regarding `COC(=O)c1c(C(F)F)nc(C(F)(F)F)c(C2=NCCS2)c1CC(C)C`, in [2], the outcome was inactive.

With `Nc1c(Cl)c(F)nc(OCC(=O)O)c1Cl`, the call in experiment [6] was inactive.

Take `CCN(CC)C(=O)C(C)Oc1cccc2ccccc12` (centres undefined): the outcome in [11], in experiment [10] and in [1] was inactive.

As to `CCCCC(C#N)(Cn1cncn1)c1ccc(Cl)cc1` (centres undefined), the call in experiment [12] and in experiment [2] was inactive. In addition, the AC50 was 1.98 µM (active) in experiment [4] and 25 µM (active) in experiment [1].

Consider `O=C1C2CC=CCC2C(=O)N1SC(Cl)(Cl)Cl` (centres undefined), for which the result in experiment [13] and in experiment [9] was inactive. The AC50 was 25 µM (active) in [14] and 5.93 µM (active) in experiment [15].

What is called AC50 is the midpoint of the concentration-response curve, whichever way the signal moves.

The record behind these values is PubChem BioAssay (EPA / NIEHS).
